These results are taken from PubChem BioAssay (NCATS).

Each structure is given as a SMILES string. Values joined by “and” are separate entries in the source; they are usually repeats but may differ in a detail not shown here. Equal values may be shown once. Records with an inconclusive call do not appear. Where a call stands in place of a potency, no number is given. For part of these data: Potency and affinity values are given separately. Active and inactive are the calls of the source. Unless noted, no rule for the calls is given here.

For assay [1] the following is noted: Ebola virus entry assay, green channel fluorescence.
Assay [2] is described as follows: qHTS assay for small molecule agonists of the antioxidant response element (ARE) signaling pathway measured by Nrf2-dependant transcriptional activity (AID 720636; active = well fitted curve in the direction sought with a large enough effect in the repeat runs; an effect the other way counts as inactive or inconclusive; also: potency is read from the fitted curve at half-maximal effect). The conditions noted are these: ARE-luc HepG2, Nrf2 luciferase reporter, 16 h; series mostly up to 92.4 µM. In short, it runs like this:
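ARE-luc HepG2 cells carrying an Nrf2-responsive luciferase reporter were plated in medium with 1% dialyzed FBS, left 6 hr at 37 C to attach, then exposed to compound for 16 hr. Luciferase luminescence was read after ONE-Glo addition.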
(In general: In qHTS, concentration-response curves come from the screen itself.)

Assay [3] in a line: qHTS assay for small molecule antagonists of the retinoid-related orphan receptor gamma (ROR-gamma) signaling pathway - cell viability counter screen (AID 720652; active = well fitted curve in the direction sought with a large enough effect in the repeat runs; an effect the other way counts as inactive or inconclusive;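 also: CHO reporter cells with doxycycline-induced ROR-gamma expression; compound exposure lasted 16 hr before ATP read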). The conditions noted are these: RORgamma reporter cell line viability counter screen; series mostly up to 92.2 µM. In short, it runs like this:
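Cytotoxicity counter screen: intracellular ATP (CellTiter-Glo luminescence) measured in the doxycycline-induced CHO RORE-luciferase reporter line after 16 hr compound exposure at 37 C, 5% CO2.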

Assay [4] can be described thus: qHTS assay for small molecule agonists of the antioxidant response element (ARE) signaling pathway measured by Nrf2-dependant transcriptional activity - cell viability counter screen (AID 720653; active = well fitted curve in the direction sought with a large enough effect in the repeat runs; an effect the other way counts as inactive or inconclusive). Conditions: ARE-bla HepG2 viability, CellTiter-Glo ATP luminescence, 16 h; max response: stronger effect = lower value. In short, it runs like this:
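Cytotoxicity counter screen: intracellular ATP quantified by CellTiter-Glo luminescence in the same ARE-bla HepG2 plates, after 16 h compound exposure and a 2 h beta-lactamase substrate step.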

Assay [5] is described as follows: qHTS Assay for Identifying Gametocytocidal Compounds (AID 743244; active = well fitted curve in the direction sought with a large enough effect; an effect the other way counts as inactive or inconclusive; also: potency is read from the fitted curve at half-maximal effect;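 as to max response: actives lower the fluorescent signal which means gametocytes are killed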). The conditions noted are these: P. falciparum 3D7 stage III-V gametocytes, alamarBlue, 72 h; max response: stronger effect = lower value. An outline of the steps: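 P. falciparum 3D7 stage III–V gametocytes (20,000 cells/well) were exposed to compounds for 72 h at 37 °C, 5% CO2. AlamarBlue was then added for 24 h; decreased resorufin fluorescence (Ex 525/Em 598 nm) indicated loss of viability.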

Assay [6] in a line: qHTS assay for cell viability of HEK293 cells (AID 743288; active = well fitted curve in the direction sought with a large enough effect; an effect the other way counts as inactive or inconclusive; also: nearly all actives have a fitted effect of over 50% in size). The conditions noted are these: ATP luminescence (CellTiter-Glo), 18 h; max response: stronger effect = lower value. In short, it runs like this: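 HEK293, 18 h, 37 C, ATP luminescence. Cells at 2,000/well were allowed at least 5 h to settle before dosing; CellTiter-Glo developed 30 min at RT.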
Assay [7] in a line: qHTS assay for cell viability of the p53RE-bla HCT-116 cell line (AID 743292; active = well fitted curve in the direction sought with a large enough effect; an effect the other way counts as inactive or inconclusive; also: nearly all actives have a fitted effect of over 55% in size). The conditions noted are these: p53RE-bla HCT-116 viability, ATP luminescence, 16 h; series mostly up to 95 µM. An outline of the steps: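 CellSensor p53RE-bla HCT-116 cells, 4,000/well, preincubated 5 h at 37 C, then exposed to compounds in DMSO for 16 h at 37 C. Viability read as CellTiter-Glo luminescence (intracellular ATP) after 30 min at room temperature.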

The conditions of assay [8]: Ebola virus entry assay, blue channel fluorescence.
Assay [9] is described as follows: qHTS profiling of the MIPE4 collection as inhibitors of Plasmodium falciparum (3D7) proliferation (AID 743344). The conditions noted are these: P. falciparum 3D7 in erythrocytes, SYBR Green DNA fluorescence, 72 h; at 28.5 µM (top of the series). An outline of the steps:
(§1)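 Parasite DNA was quantified by SYBR Green I fluorescence (ex 485, em 535 nm) after overnight lysis in saponin/Triton buffer at room temperature. Cultures at 0.3% parasitemia and 2.5% hematocrit were first exposed to compound for 72 h at 37 C; signals were normalised to artemisinin (0.29 uM) and vehicle wells.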

The nature of assay [10]: qHTS profiling of the MIPE4 collection as inhibitors of Plasmodium falciparum (DD2) proliferation (AID 743345). Conditions: P. falciparum Dd2 in erythrocytes, SYBR Green DNA, 72 h; at 28.5 µM (top of the series) unless noted. An outline of the steps: as §1
A short description of assay [11]: qHTS profiling of the MIPE4 collection as inhibitors of Plasmodium falciparum (DD2) proliferation (Rep 2) (AID 743346). Conditions: P. falciparum Dd2 in erythrocytes, SYBR Green DNA, 72 h; at 28.5 µM (top of the series). An outline of the steps:
as §1

Assay [12] in a line: qHTS profiling of the MIPE4 collection as inhibitors of Plasmodium falciparum (HB3) proliferation (AID 743347). The conditions noted are these: P. falciparum HB3 in erythrocytes, SYBR Green DNA, 72 h; at 28.5 µM (top of the series). An outline of the steps: as §1

Regarding `CC(=O)N[C@@H](CCC(N)=O)C(=O)O`, the compound was classed as inactive in [1]. `O=C(O)c1ccccn1`: in assay [1], the outcome was inactive. As for `O=C(O)CC(O)C(=O)O` (stereo unspecified), in assay [1], the result was inactive. In the case of `[O-][n+]1cccc(CO)c1`, the result in assay [1] was inactive. `CCN1CCc2nc(N)oc2CC1`: the result in assay [1] was inactive. Turning to `NCCS`, in [1], the call was inactive.

`[Cl][In]([Cl])[Cl]`: the Potency in assay [2] was 42.2 µM (active). Further, the call in [1] was inactive.

For `CCCCCCCCOc1ccc(C(=O)c2ccccc2)c(O)c1`, in [1], the result was inactive.

Take `Cc1ccccc1N=Nc1ccc(N=Nc2c(O)ccc3ccccc23)c(C)c1`: the outcome in assay [1] was inactive. On to `CC1=C(C(=O)O)N2C(=O)[C@@H](N)[C@H]2SC1`, for which the result in assay [1] was inactive.

With `CCn1cc(C(=O)O)c(=O)c2cc3c(cc21)OCO3`, in [1], the compound was called inactive.

With `Cc1cccc(C)c1NC(=O)c1ccccc1C(=O)O`, the result in assay [1] was inactive. Consider `CC(=O)N[C@@H](Cc1ccc(O)cc1)C(=O)O`, for which, in assay [1], the call was inactive. Take `C1CCC(NC2CCCCC2)CC1`: the Potency result in [2], in assay [3] and in assay [7] was “inactive” throughout. The max response in [4] is 1.26% (inactive) and -8.57% (inactive) and 6.08% (inactive); in assay [5], 18.7% (inactive); in [6], 4.88% (inactive) and 5.5% (inactive) and 0.405% (inactive). In assay [1], the call was inactive. Take `c1ccc2[nH]ccc2c1`: the result in assay [1] was inactive. Turning to `CCN(CC)CCNC(=O)c1ccc(NC(C)=O)cc1`, the result in [1] was inactive. Turning to `CC(=O)Oc1ccccc1C(=O)O`, the compound was classed as inactive in [1]. Take `CCN(CC)c1ccc(C(=C2C=CC(=[N+](CC)CC)C=C2)c2cc(S(=O)(=O)O)ccc2S(=O)(=O)[O-])cc1`: in assay [1], the compound was classed as inactive.

In the case of `COc1cc2c(cc1OC)C(=O)CC2`, in [1], the outcome was inactive. For `CC(C)CCCC(C)CCCC(C)CCCCC(C)CCCC(C)CCCC(C)C` (stereo unspecified), the compound was called inactive in [1]. As to `CCN1CCN(c2cc3c(cc2F)c(=O)c(C(=O)O)cn3C2CC2)CC1`, in assay [1], the compound was called inactive. Turning to `C[C@@H]1CN(c2c(F)c(N)c3c(=O)c(C(=O)O)cn(C4CC4)c3c2F)C[C@H](C)N1`, the result in assay [1] was inactive.

In the case of `C/C(=C1\CCOC(=O)S1)N(C=O)Cc1cnc(C)nc1N`, the call in assay [1] was inactive. On the same count and under the same terms, the same measure for `CN(C(=O)C(Cl)Cl)c1ccc(OC(=O)c2ccco2)cc1`: “inactive”; for `O=C(Nc1cccc(C2=NCCN2)c1)Nc1cccc(C2=NCCN2)c1`: “inactive”.

On to `Cc1cc(O)ccc1Cl`, for which the Potency entry in assay [2], in assay [3] and in assay [7] was “inactive” in each case. Also, the max response in assay [4] is 3.07% (inactive); in assay [5] it was 25.2% (inactive); in assay [6] it was -2.31% (inactive). Moreover, in assay [1], the outcome was inactive. For `CN1Cc2cc(C(=O)N3CCC(C4CCNCC4)CC3)ccc2N[C@@H](CC(=O)O)C1=O`, the call in [1] was inactive. For the compound `CCOCCOC(C)=O`, the Potency result in assay [2], in assay [3] and in [7] was “inactive” each time. Moreover, the results for the max response in assay [4], in assay [5] and in assay [6] were 4.03% (inactive), 4.31% (inactive) and -0.828% (inactive), respectively. For the same compound, the compound was called inactive in assay [1]. Take `CCOC(=O)c1cccnc1`: in [1], the result was inactive. Regarding `CCC(=O)O[C@@H]1C=C2CCC3C(CCC4(C)C3CC[C@@H]4OC(=O)CC)C2CC1` (stereo partly specified), in [1], the compound was called inactive.

In the case of `COc1cc(S(N)(=O)=O)cc(C(=O)O)c1OC`, the result in assay [1] was inactive. Turning to `C[C@]12C[C@H](O)[C@H]3[C@@H](CCC4=CC(=O)CC[C@@]43C)[C@@H]1CC[C@@H]2C(=O)CO`, the outcome in assay [1] was inactive. On to `O=[N+]([O-])c1cccc(S(=O)(=O)NCCNS(=O)(=O)c2cccc([N+](=O)[O-])c2)c1`, for which the result in [1] was inactive. Consider `OCc1ccccn1`, for which the call in [1] was inactive. `O=[N+]([O-])c1c2ccccc2cc2ccccc12`: the Potency entry in assay [3] is “inactive”. For the compound `O=C(O)COc1ccccc1`, in assay [3], the Potency entry was “inactive”. On to `Cc1cc(C(=O)NNCc2ccccc2)no1`, for which the outcome in [8] was inactive. Consider `O=C(Nc1cc(C(F)(F)F)cc(C(F)(F)F)c1)c1cc(Cl)ccc1O`, for which the Potency in assay [5] was 7.43 µM (active). On to `CN(C)NC(=O)CCC(=O)O`, for which the Potency result in assay [2], in [3] and in assay [7] was “inactive” each time. For the same compound, the max response in [4] was -0.912% (inactive) and -0.667% (inactive); in assay [6], 1.56% (inactive) and -3.81% (inactive). This compound returned a parasite growth, % of DMSO control in assay [9] of 91.1%. For the same compound, the parasite growth remaining, % of DMSO control (lower = more inhibition) in [10] amounted to 101%. Moreover, the parasite growth, % of control (lower = inhibition) in assay [11] came out at 141%. This compound also came in with a growth, % of control in assay [12] of 106%.
